This note sets out measurements from PubChem BioAssay.

Unmarked numbers belong to inactive results. How the calls were made is not given here.

For the assay, the target named is Pantothenate synthetase (Mycobacterium tuberculosis (strain ATCC 25618 / H37Rv)) (UniProt P9WIL5). The experiment in a line: Recombinant Mtb pantothenate synthetase (PanC) inhibitors, coupled enzyme, confirmatory (AID 375).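 Further: 0% = full reaction with vehicle and 100% = no enzyme background.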 As to conditions: coupled enzyme assay; at 10 µM, active compounds read high.
Chain of Pantothenate synthetase (Mycobacterium tuberculosis (strain ATCC 25618 / H37Rv)) (P9WIL5 whole entry, looked up): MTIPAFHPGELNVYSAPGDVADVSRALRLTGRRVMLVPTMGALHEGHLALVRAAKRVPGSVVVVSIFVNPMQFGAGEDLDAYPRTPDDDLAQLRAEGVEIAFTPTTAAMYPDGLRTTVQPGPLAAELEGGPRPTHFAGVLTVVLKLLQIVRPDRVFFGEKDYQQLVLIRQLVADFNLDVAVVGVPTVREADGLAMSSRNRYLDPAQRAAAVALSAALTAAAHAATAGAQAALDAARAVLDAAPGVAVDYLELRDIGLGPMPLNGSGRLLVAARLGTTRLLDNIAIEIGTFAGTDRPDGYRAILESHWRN
Consider `COc1ccc(N2CCN(CCNS(=O)(=O)c3cccc4nsnc34)CC2)cc1`, for which the inhibition (in general, the percentage by which the read-out fell short of the control) was 2%.

Take `CCN(CCNC(=O)C1CCN(S(=O)(=O)c2cccc3cccnc23)CC1)c1ccccc1`: the inhibition is 1%.

With `COc1ccc(OC)c(C(=O)c2nc3c(n2O)CCCCC3)c1`, the inhibition is 0%.

Consider `CC(=O)c1c(C)nn(C(C)CC(=O)O)c1C` (stereo not given), for which the inhibition was 0%.

On to `Cn1c(=O)[nH]c(=O)c2c1nc(N1CCOCC1)n2CC(O)COc1ccc2ccccc2c1` (stereo not given), for which the inhibition was 0%.

As to `O=C(c1ccc(Br)o1)N(Cc1ccccc1)c1ccccn1`, the inhibition was 3%.

For `COc1cccc(-c2cc(C(F)(F)F)nc(NCc3ccco3)n2)c1`, the inhibition was 0%.

As to `CCOC(=O)C1CCN(S(=O)(=O)c2cc(Cl)c(C)cc2OC)CC1`, the inhibition was 4%.

Regarding `CC(C)(C)n1nnnc1CN1CCN(C2CCCC2)CC1`, the inhibition is 3%.

For `CCOC(=O)c1sc(Nc2nc3c(OC)cccc3s2)nc1C`, the inhibition is 1%.

In the case of `Cc1ccc(CCNC(=O)C2CCN(S(=O)(=O)c3ccc4c(c3)CCC(=O)N4)CC2)cc1`, the inhibition was 0%.

As for `COc1ccc(S(=O)(=O)N2CCCC2C(=O)Nc2ccc(O)cc2)cc1` (stereo not given), the inhibition was 0%.

As to `CCOC(=O)C1=C(C)NC(=O)C(C#N)C1c1ccco1` (stereo not given), the inhibition was 5%.

Consider `O=C(NC1CC2CCC1C2)c1ccc(CN2CCOCC2)cc1` (stereo not given), for which the inhibition is 5%.

On to `Cc1ccc(-c2ccc(=O)n(CCC(=O)NCc3ccccn3)n2)cc1`, for which the inhibition is 4%.

With `CCOC(=O)n1c(=O)oc2cc(S(=O)(=O)N3CCCCC3)ccc21`, the inhibition was 7%.

Regarding `CCOC(=O)c1cccc(NC(=O)CSc2nnc(-c3cccnc3)n2CC)c1`, the inhibition was 0%.

`CCOc1cc(C2C(C(=O)OC(C)C)=C(C)N=C3SCCC(=O)N32)ccc1OC(C)=O` (stereo not given): the inhibition was 0%.

On to `COc1ccc(-c2nnc(SCC(=O)N3CCOCC3)o2)cc1OC`, for which the inhibition is 0%.

With `CC1(C)NC(=O)N(CC(O)COc2cccc(F)c2)C1=O` (stereo not given), the inhibition is 0%.

In the case of `C=CCn1cc(C(=O)NCCOC)c(=O)c2cc(S(=O)(=O)N(CC)CC)ccc21`, the inhibition is 0%.

As to `Cc1c(C(=O)NC2CCCc3ccccc32)oc2ccc(S(=O)(=O)N3CCOCC3)cc12` (stereo not given), the inhibition was 6%.

For `O=C(Nc1ccc(S(=O)(=O)Nc2ccc(Cl)cc2)cc1)C1CCCO1` (stereo not given), the inhibition is 4%.

Turning to `O=S(=O)(NCCSc1ccccc1)c1cccs1`, the inhibition is 0%.

In the case of `Cc1ccc(NC(=O)Nc2ccc3c(c2)N(C)C(=O)CS3)nc1`, the inhibition was 5%.

`Cc1nnc(NC(=O)CCC(=O)N2CCC(C)CC2)s1`: the inhibition is 0%.

For the molecule `Cc1ccccc1NC(=O)CSc1nnc(Cc2cccn2C)n1-c1ccc(F)cc1`, the inhibition is 0%.

On to `O=C(Nc1ccccc1)N1CCC(c2ccccc2)C1` (stereo not given), for which the inhibition was 6%.

In the case of `Nc1c(C(=O)NCCc2ccccc2)nnn1Cc1ccccc1`, the inhibition was 0%.

Turning to `O=C(Nc1ccccc1C(=O)N1CCCCCC1)c1cccc(S(=O)(=O)N2CCOCC2)c1`, the inhibition was 5%.

For `Cn1c(SCC(=O)Nc2ccc(F)cc2)nnc1-c1cccnc1`, the inhibition is 0%.

Regarding `COC(=O)c1ccccc1NC(=O)c1noc2c1CC(C(C)(C)C)CC2` (stereo not given), the inhibition was 2%.

Regarding `CCOC(=O)C1=C(Cn2cnc3ccccc32)NC(=O)NC1c1cc(C)ccc1C` (stereo not given), the inhibition is 0%.

In the case of `COCCNC(=O)Cn1nc(C(F)(F)F)c(Br)c1C`, the inhibition is 0%.

In the case of `COc1cccc(N2CCN(C(=O)C3C4C=CC5(CN(Cc6ccccc6Cl)C(=O)C35)O4)CC2)c1` (stereo not given), the inhibition is 0%.

Turning to `O=C(O)c1cc(-c2ccccc2)nc2ccccc12`, the inhibition is 3%.

Take `CCCCn1c(NC(=O)CC)c(C#N)c2nc3ccccc3nc21`: the inhibition is 4%.

Take `CCCn1c(=O)c2[nH]c(C3CCCC3)nc2n(CCC)c1=O`: the inhibition is 7%.

As for `COc1ccc(Cc2nn3c(-c4cc(OC)c(OC)c(OC)c4)nnc3s2)cc1`, the inhibition is 0%.

Regarding `COc1nc2ccc(C)cc2cc1-c1noc(-c2cccnc2)n1`, the inhibition is 4%.
